# Biological target: NAGPA
# Experiment: pooled miR-30 sensor sort-seq; sequence = guide strand
# Settings: shRNA
# Further: reference of the scale not given here.
row,Sequence,sensor-assay potency score (higher = more potent)
1,TCGTTGATGTAGATGCTTCCAT,-0.346
2,TTGAGCACAAAGGTGGCAGAGC,-0.854
3,TTCCTCTCTGCTCTGGACAGGA,-0.227
4,TAGGGCAGTAGCAAGTCGTCGT,0.274
5,TTGATGTAGATGCTTCCATTAC,-1.88
6,TGTGTCTCGTCACACTCTGTGG,-1.05
7,TGTCTCGTCACACTCTGTGGCT,-0.832
8,TTCATGCGGAAGAAGCCGCCGT,-0.589

# Biological target: NAGS
# Experiment: as above
# Settings: shRNA
row,Sequence,sensor-assay potency score (higher = more potent)
1,TTGAGGAAGATGATTTTGGTGG,-0.197
2,TTGATGGGGTTGGTGACCCGGG,-1.22
3,TTATTGAGGAAGATGATTTTGG,-0.526
4,TGTAGCTTTAGAGTGAGTCGAG,0.177
5,TTTAGAGTGAGTCGAGTTGGGG,-0.776
6,TCTACCAGCACCTTGCAGCTCT,0.351
7,TCACTGTGTTTGAAGTACCAGG,-0.966
8,TTGCACACCAGGTCCAGGTCGG,-0.37
9,TAGTCGTCCCTGAGCTTCTTGC,-1.38
10,TTGACCAGGTCCACTAGACGGC,-0.973
11,TTACTCAGGACCTTATGACTGC,-0.0355
12,TTAGAGTGAGTCGAGTTGGGGT,-0.187

# Biological target: NAP1L5
# Experiment: as above
# Settings: shRNA
row,Sequence,sensor-assay potency score (higher = more potent)
1,TTCTATCTTATCGCATCGCTTC,-0.589
2,TTTTTGAGGGCCAGGACTCGGC,-1.25
3,ATACTTTTTTTCCAGAGCCTGA,-1.24
4,TATACTTTTTTTCCAGAGCCTG,-1
5,TTGGATCTTGGCGAGTAGGGGC,-0.336
6,TTGGCTTCTATCTTATCGCATC,-1.13
7,TCTTATCGCATCGCTTCTGCAG,-1
8,TTATAGATGTCATTATACTTTT,-1.32
9,TCTATCTTATCGCATCGCTTCT,-0.911
10,TTGAGGGCCAGGACTCGGCATT,-1.45
11,TATCTTATCGCATCGCTTCTGC,0.0139

# Biological target: NARF
# Experiment: as above
# Settings: shRNA
row,Sequence,sensor-assay potency score (higher = more potent)
1,TTTCTTACTACATTCCTTGCGC,0.306
2,TTATTTGAGCAATTTCACCTGA,0.612
3,TGAGGTATCACATTTCTTGTTA,-0.0479
4,TTCTTTTTGACTCTCCAGGATA,-1.07
5,TGGTGCAATCTTGTCTCGCTGT,-0.584
6,TTGAACAGCTCCTTGGCCGCAT,0.2
7,TTTAGCAGCAAAATAAGGCAAA,-0.927
8,ATCCTCGTTGAACAGCTCCTTG,-0.97
9,TTGTTTTCTTACTACATTCCTT,-0.477

# From the OligoGym collection
